In ChEMBL document CHEMBL3988442, “University of Dundee, Small-Polar-MMV Screening Library” (2021):

System: Trypanosoma cruzi
Assay: Trypanosoma cruzi phosphomannomutase and mannose-1-phosphate guanylyltransferase assay
Format: functional
Set-up: scale not given: direction of the effect not stated beside the values
Conditions: 10 µM

SMILES	Percent Effect
Cn1cc(CC2CCN(C(=O)NCc3cn4ccsc4n3)C2)cn1 (stereo not drawn)	5.36%
COc1cc(C(=O)N(CCC#N)Cc2ccccn2)cc(OC)c1C	7.89%
CN(Cc1cccnc1)C1CC2(CCN(c3ccccn3)CC2)C1	-5.12%
Cc1cc(NC(=O)N2CCN(c3nc(C)c(C)s3)CC2)no1	-4.3%
CN(C)CCCNC(=O)c1cc(Br)c2c(c1)OCCO2	3.6%
O=C(Cn1nc2c(cc1=O)CCCC2)N[C@@H](C(=O)O)c1ccccc1	3.34%
Cc1cnn(CC2CN(c3cnc4ccccc4n3)CCO2)c1 (stereo not drawn)	12%
CNC(=O)[C@H]1C[C@@H]2CN(C(=O)c3cscn3)C[C@@H]2N1S(C)(=O)=O	-4.05%
Cn1cc(CN2C[C@@H]3COC[C@]3(C(=O)NCc3ccccn3)C2)cn1	0.772%
CCn1c(Nc2ccccc2OC)nc2c(C)nn(C)c2c1=O	-6.88%
Cc1ccc(CNCc2nnc3n2CC(C(F)(F)F)CC3)cc1 (stereo not drawn)	3.23%
O=c1[nH]c2c(c(=O)n1C1CCCCC1)CCC2Nc1ccccc1 (stereo not drawn)	0.393%
Cc1ccc(C)c(C(NC(=O)C2CC2)c2cccnc2)c1 (stereo not drawn)	4.24%
Cc1cc(N2CCN(CC(=O)N(C)C)CC2)nc(-c2ccncc2)n1	11%
c1cc(OCc2ccc3c(c2)OCCO3)ccc1CNC1CC1	-7.3%
CN(Cc1ccccn1)C1CC2(CCN(Cc3cccnc3)CC2)C1	-10%
Cc1ccc(CNC(=O)N(Cc2ccccc2F)C2CC2)cn1	-1.27%
O=C(NC1CCC1)[C@@H]1CCO[C@@H]2CCN(CCc3ccccc3)C[C@H]21	4.3%
c1ccc2sc(N3CCOC(Cn4cccn4)C3)nc2c1 (stereo not drawn)	4.25%
Cc1nn(CCO)c(C)c1CNC1CCC(C)(C)c2ccccc21 (stereo not drawn)	7.3%

SMILES	Percent Effect
CSCC(=O)N1CCCC1c1noc(C2CC2)n1 (stereo not drawn)	4.97%
Cc1cc(S(=O)(=O)Nc2cccc(-n3cccc3)c2)sc1C(=O)O	4.99%
CNC(=O)[C@@H]1C[C@H]2CN(C(=O)c3ccco3)C[C@H]2N1C	-3.67%
O=C(Cc1ccccn1)N1CCC2(CC1)CC(Oc1ccccn1)CO2 (stereo not drawn)	-1.18%
CN(C)C(=O)[C@@H]1CCO[C@@H]2CCN(Cc3ccccc3)C[C@@H]21	-6.45%
NC(=O)c1nc(COc2ccc3c(c2)OCO3)no1	-8.84%
CNC(=O)c1cnc(/C=C/c2ccc(OC)c(O)c2)s1	-5.27%
Cc1ccc([C@@H]2CN(S(=O)(=O)C(C)C)C[C@H]2N(C)C)cc1	7.33%
Cc1cc(C(=O)N2CCC3(CCCN(CC4CC4)C3=O)C2)c(C)n1C (stereo not drawn)	0.794%
CCCN1CCC(NC(=O)c2ccc(F)cc2I)CC1	2.23%
COCCC(=O)N1CCC2(COCc3c(C)nc(NCC4CC4)nc32)C1 (stereo not drawn)	-5.32%
CN(Cc1ccco1)[C@@H]1CN(Cc2ccco2)[C@@H]2CCCO[C@H]12	-5.71%
CC(C)c1n[nH]c(C(=O)Nc2ccncc2)c1Br	-3.31%
COc1ccc(-c2nc(CN3CC(n4nc(C)cc4C)C3)no2)cc1	-6.79%
CCC(C(=O)NCc1ccncc1)N(c1cccc(C)c1)S(C)(=O)=O (stereo not drawn)	5.16%
Cc1cc(C)n(C2CN(Cc3noc(-c4ccccc4)n3)C2)n1	-6.39%
CC(O)CNCc1ccc(OCc2ccc3c(c2)OCCO3)cc1 (stereo not drawn)	-3.6%
Cc1cc(CNC(=O)N2CCN(c3ccccc3)CC2)no1	0%
O=c1[nH]c2c(c(=O)n1C1CCCCC1)CCC2NCCc1ccccc1 (stereo not drawn)	2.75%
O=C(c1ccc(C2CCCO2)s1)N1Cc2ccccc2C1 (stereo not drawn)	-4.25%

Target: T1, Arginase-2, mitochondrial (Homo sapiens) (UniProt P78540)
T1 sequence (whole entry): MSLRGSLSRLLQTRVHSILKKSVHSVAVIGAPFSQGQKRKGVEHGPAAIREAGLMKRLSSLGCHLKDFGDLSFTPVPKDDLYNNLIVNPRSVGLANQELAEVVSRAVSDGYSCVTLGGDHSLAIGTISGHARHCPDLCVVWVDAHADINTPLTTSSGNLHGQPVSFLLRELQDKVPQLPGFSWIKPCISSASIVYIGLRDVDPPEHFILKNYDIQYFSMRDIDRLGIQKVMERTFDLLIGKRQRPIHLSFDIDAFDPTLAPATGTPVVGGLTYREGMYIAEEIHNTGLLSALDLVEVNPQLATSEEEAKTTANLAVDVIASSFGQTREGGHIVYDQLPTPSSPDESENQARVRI
Assay: in vitro enzyme assay to detect the production of urea directly proportional to the activity of Arginase II; also: in the data most compounds retested in dose-response had high values
Format: functional
Set-up: scale not given: direction of the effect not stated beside the values
Conditions: 30 µM

SMILES	Percent Effect
Cn1cc(CC2CCN(C(=O)NCc3cn4ccsc4n3)C2)cn1 (stereo not drawn)	2.7%
COc1cc(C(=O)N(CCC#N)Cc2ccccn2)cc(OC)c1C	2.7%
CN(Cc1cccnc1)C1CC2(CCN(c3ccccn3)CC2)C1	3.78%
Cc1cc(NC(=O)N2CCN(c3nc(C)c(C)s3)CC2)no1	3.78%
CN(C)CCCNC(=O)c1cc(Br)c2c(c1)OCCO2	-0.54%
O=C(Cn1nc2c(cc1=O)CCCC2)N[C@@H](C(=O)O)c1ccccc1	8.11%
CNC(=O)[C@H]1C[C@@H]2CN(C(=O)c3cscn3)C[C@@H]2N1S(C)(=O)=O	4.87%
Cn1cc(CN2C[C@@H]3COC[C@]3(C(=O)NCc3ccccn3)C2)cn1	-0.54%
CCn1c(Nc2ccccc2OC)nc2c(C)nn(C)c2c1=O	-9.19%
Cc1ccc(CNCc2nnc3n2CC(C(F)(F)F)CC3)cc1 (stereo not drawn)	-11.3%
O=c1[nH]c2c(c(=O)n1C1CCCCC1)CCC2Nc1ccccc1 (stereo not drawn)	-11.3%
CN(Cc1ccccn1)C1CC2(CCN(Cc3cccnc3)CC2)C1	-2.7%
Cc1ccc(CNC(=O)N(Cc2ccccc2F)C2CC2)cn1	13.5%
O=C(NC1CCC1)[C@@H]1CCO[C@@H]2CCN(CCc3ccccc3)C[C@H]21	8.11%
Cc1nn(CCO)c(C)c1CNC1CCC(C)(C)c2ccccc21 (stereo not drawn)	2.7%
CSCC(=O)N1CCCC1c1noc(C2CC2)n1 (stereo not drawn)	4.87%
CNC(=O)[C@@H]1C[C@H]2CN(C(=O)c3ccco3)C[C@H]2N1C	-9.19%
O=C(Cc1ccccn1)N1CCC2(CC1)CC(Oc1ccccn1)CO2 (stereo not drawn)	2.7%
CN(C)C(=O)[C@@H]1CCO[C@@H]2CCN(Cc3ccccc3)C[C@@H]21	-1.62%
Cc1ccc([C@@H]2CN(S(=O)(=O)C(C)C)C[C@H]2N(C)C)cc1	-14.6%
CCCN1CCC(NC(=O)c2ccc(F)cc2I)CC1	5.95%
COCCC(=O)N1CCC2(COCc3c(C)nc(NCC4CC4)nc32)C1 (stereo not drawn)	4.87%
CN(Cc1ccco1)[C@@H]1CN(Cc2ccco2)[C@@H]2CCCO[C@H]12	-2.7%
COc1ccc(-c2nc(CN3CC(n4nc(C)cc4C)C3)no2)cc1	2.7%
CCC(C(=O)NCc1ccncc1)N(c1cccc(C)c1)S(C)(=O)=O (stereo not drawn)	10.3%
Cc1cc(C)n(C2CN(Cc3noc(-c4ccccc4)n3)C2)n1	5.95%
Cc1cc(CNC(=O)N2CCN(c3ccccc3)CC2)no1	3.78%
O=c1[nH]c2c(c(=O)n1C1CCCCC1)CCC2NCCc1ccccc1 (stereo not drawn)	1.62%
